# Experimental data: PubChem BioAssay AID1159580 (chemical genetic matrix, 2015)
# Several values for one entry are separate records, joined by “and”; a condition that tells them apart may be missing. Equal entries are not always repeated. The campaign covered roughly 5,500 compounds. About 2,000 (36%) were called active. Not shown: some 18% with an inconclusive outcome. Some of the results follow. Values without a mark were called inactive. Rule as the data show it: active = normalized growth mostly below about 0.91 (no sharp cut-off); inconclusive = no clear call, values can overlap the other calls; inactive = mostly above about 0.92.
# Assay: chemical genetic growth profiling, strain panel (AID 1159580);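 also: tested at 20 µM; growth read once vehicle control cultures reached saturation at 30 °C; 1 = growth at the plate median or of vehicle wells; lower values mean less growth of the strain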
# Details: S. cerevisiae deletion strains, growth OD
smiles,measurement,setting,value
CC(=O)O[C@@H]1CC2C(C)(C)C(=O)CC[C@]2(C)C2CC[C@@]3(C)[C@H](c4ccoc4)OC(=O)C4OC43[C@@]21C (some centres not stated),normalized growth,"locus YAL013W, strain DEP1, stronger effect = lower value",1.01
same,normalized growth,"locus YAL021C, strain ccr4, stronger effect = lower value",1.01
same,normalized growth,"locus YAL026C, strain drs2, stronger effect = lower value",0.982
same,normalized growth,"locus YAL030W, strain snc1, stronger effect = lower value",0.987
same,normalized growth,"locus YBL061C, strain skt5, stronger effect = lower value",0.98
same,normalized growth,"locus YBR009C, strain hhf1, stronger effect = lower value",0.985
same,normalized growth,"locus YBR021W, strain FUR4, stronger effect = lower value",0.953
same,normalized growth,"locus YBR023C, strain chs3, stronger effect = lower value",0.992
same,normalized growth,"locus YBR171W, strain sec66, stronger effect = lower value",0.952
same,normalized growth,"locus YBR229C, strain ROT2, stronger effect = lower value",1
same,normalized growth,"locus YBR231C, strain swc5, stronger effect = lower value",1.01
same,normalized growth,"locus YBR279W, strain paf1, stronger effect = lower value",0.991
same,normalized growth,"locus YCL011C, strain gbp2, stronger effect = lower value",0.977
same,normalized growth,"locus YCL016C, strain dcc1, stronger effect = lower value",1.03
same,normalized growth,"locus YCL029C, strain bik1, stronger effect = lower value",1.02
same,normalized growth,"locus YCL069W, strain vba3, stronger effect = lower value",0.96
same,normalized growth,"locus YCR088W, strain abp1, stronger effect = lower value",0.973
same,normalized growth,"locus YDL005C, strain med2, stronger effect = lower value",0.968
same,normalized growth,"locus YDL035C, strain GPR1, stronger effect = lower value",0.985
same,normalized growth,"locus YDL040C, strain nat1, stronger effect = lower value",0.976
same,normalized growth,"locus YDL074C, strain BRE1, stronger effect = lower value",0.985
same,normalized growth,"locus YDL101C, strain DUN1, stronger effect = lower value",1.01
same,normalized growth,"locus YDL134C, strain PPH21, stronger effect = lower value",0.992
same,normalized growth,"locus YDL185W, strain tfp1, stronger effect = lower value",1.01
same,normalized growth,"locus YDL192W, strain arf1, stronger effect = lower value",1.01
same,normalized growth,"locus YDR001C, strain nth1, stronger effect = lower value",0.981
same,normalized growth,"locus YDR069C, strain doa4, stronger effect = lower value",0.943
same,normalized growth,"locus YDR101C, strain arx1, stronger effect = lower value",0.994
same,normalized growth,"locus YDR137W, strain rgp1, stronger effect = lower value",0.968
same,normalized growth,"locus YDR159W, strain sac3, stronger effect = lower value",0.917
same,normalized growth,"locus YDR162C, strain NBP2, stronger effect = lower value",0.981
same,normalized growth,"locus YDR195W, strain ref2",0.972
same,normalized growth,"locus YDR297W, strain sur2, stronger effect = lower value",0.98
same,normalized growth,"locus YDR318W, strain mcm21, stronger effect = lower value",1
same,normalized growth,"locus YDR334W, strain swr1, stronger effect = lower value",0.98
same,normalized growth,"locus YDR335W, strain msn5, stronger effect = lower value",0.981
same,normalized growth,"locus YDR388W, stronger effect = lower value",1.01
same,normalized growth,"locus YDR392W, strain spt3, stronger effect = lower value",0.897
same,normalized growth,"locus YDR502C, strain sam2, stronger effect = lower value",1.02
same,normalized growth,"locus YEL003W, strain gim4, stronger effect = lower value",0.965
same,normalized growth,"locus YEL037C, strain rad23, stronger effect = lower value",0.978
same,normalized growth,"locus YEL061C, strain CIN8 (second series), stronger effect = lower value",0.961
same,normalized growth,"locus YEL061C, strain CIN8, stronger effect = lower value",1
same,normalized growth,"locus YER015W, strain faa2, stronger effect = lower value",1
same,normalized growth,"locus YER016W, strain bim1, stronger effect = lower value",0.972
same,normalized growth,"locus YER110C, stronger effect = lower value",1.02
same,normalized growth,"locus YER111C, strain swi4, stronger effect = lower value",0.961
same,normalized growth,"locus YER155C, strain BEM2 (second series), stronger effect = lower value",1.01
same,normalized growth,"locus YER155C, strain BEM2, stronger effect = lower value",0.978
same,normalized growth,"locus YER167W, strain BCK2, stronger effect = lower value",0.993
same,normalized growth,"locus YFR010W, strain ubp6, stronger effect = lower value",0.958
same,normalized growth,"locus YGL078C, strain dbp3, stronger effect = lower value",1.01
same,normalized growth,"locus YGL086W, strain mad1, stronger effect = lower value",1.01
same,normalized growth,"locus YGL167C, strain pmr1, stronger effect = lower value",0.989
same,normalized growth,"locus YGL173C, strain kem1, stronger effect = lower value",0.957
same,normalized growth,"locus YGL227W, strain vid30, stronger effect = lower value",0.975
same,normalized growth,"locus YGL240W, strain doc1, stronger effect = lower value",0.979
same,normalized growth,"locus YGL248W, strain PDE1, stronger effect = lower value",0.998
same,normalized growth,"locus YGL253W, strain hxk2, stronger effect = lower value",0.874 (active)
same,normalized growth,"locus YGR135W, strain pre9, stronger effect = lower value",1.03
same,normalized growth,"locus YGR252W, strain gcn5, stronger effect = lower value",0.959
same,normalized growth,"locus YHR013C, strain ard1, stronger effect = lower value",0.979
same,normalized growth,"locus YHR027C, strain rpn1, stronger effect = lower value",0.987
same,normalized growth,"locus YHR030C, strain SLT2, stronger effect = lower value",1.01 and 0.997
same,normalized growth,"locus YHR079C, strain IRE1 (second series), stronger effect = lower value",1.02
same,normalized growth,"locus YHR079C, strain IRE1, stronger effect = lower value",0.987
same,normalized growth,"locus YHR094C, strain hxt1, stronger effect = lower value",1.02
same,normalized growth,"locus YHR129C, strain ARP1, stronger effect = lower value",0.999
same,normalized growth,"locus YHR142W, strain chs7, stronger effect = lower value",0.96
same,normalized growth,"locus YHR200W, strain rpn10, stronger effect = lower value",1
same,normalized growth,"locus YIL066C, strain RNR3, stronger effect = lower value",0.982
same,normalized growth,"locus YIL073C, strain SPO22, stronger effect = lower value",1.01
same,normalized growth,"locus YIL125W, strain kgd1, stronger effect = lower value",0.998
same,normalized growth,"locus YIR030C, strain dcg1, stronger effect = lower value",1.01
same,normalized growth,"locus YJL092W, strain hpr5, stronger effect = lower value",0.973
same,normalized growth,"locus YJL095W, strain BCK1 (second series), stronger effect = lower value",0.993
same,normalized growth,"locus YJL095W, strain BCK1, stronger effect = lower value",0.994 and 0.967
same,normalized growth,"locus YJL115W, strain asf1, stronger effect = lower value",0.99
same,normalized growth,"locus YJL129C, strain trk1, stronger effect = lower value",0.928
same,normalized growth,"locus YJL134W, strain LCB3, stronger effect = lower value",0.999
same,normalized growth,"locus YJL154C, strain vps35, stronger effect = lower value",0.984
same,normalized growth,"locus YJL164C, strain tpk1, stronger effect = lower value",1.01
same,normalized growth,"locus YJL166W, strain qcr8, stronger effect = lower value",0.977
same,normalized growth,"locus YJL168C, strain set2, stronger effect = lower value",1.02
same,normalized growth,"locus YJL187C, strain SWE1 (second series), stronger effect = lower value",1.01
same,normalized growth,"locus YJR066W, strain TOR1, stronger effect = lower value",0.95
same,normalized growth,"locus YJR075W, strain HOC1, stronger effect = lower value",0.992
same,normalized growth,"locus YKL009W, strain mrt4, stronger effect = lower value",0.98
same,normalized growth,"locus YKL068W, stronger effect = lower value",1
same,normalized growth,"locus YKL085W, strain MDH1 (second series), stronger effect = lower value",1.01
same,normalized growth,"locus YKL085W, strain MDH1, stronger effect = lower value",1.01
same,normalized growth,"locus YKL160W, strain elf1, stronger effect = lower value",1.03
same,normalized growth,"locus YKL190W, strain CNB1, stronger effect = lower value",1
same,normalized growth,"locus YKR001C, strain vps1, stronger effect = lower value",0.987
same,normalized growth,"locus YKR026C, strain gcn3, stronger effect = lower value",0.966
same,normalized growth,"locus YKR091W, strain srl3, stronger effect = lower value",0.996
same,normalized growth,"locus YLL001W, strain dnm1, stronger effect = lower value",0.959
same,normalized growth,"locus YLL026W, stronger effect = lower value",0.989
same,normalized growth,"locus YLL041C, strain sdh2, stronger effect = lower value",1
same,normalized growth,"locus YLR027C, strain aat2, stronger effect = lower value",1
same,normalized growth,"locus YLR039C, strain RIC1, stronger effect = lower value",1.03
same,normalized growth,"locus YLR058C, strain SHM2, stronger effect = lower value",1
same,normalized growth,"locus YLR102C, strain apc9, stronger effect = lower value",1.01
same,normalized growth,"locus YLR113W, strain HOG1, stronger effect = lower value",1.02
same,normalized growth,"locus YLR221C, strain rsa3, stronger effect = lower value",0.946
same,normalized growth,"locus YLR258W, strain gsy2, stronger effect = lower value",0.988
same,normalized growth,"locus YLR262C, strain YPT6 (second series), stronger effect = lower value",0.97
same,normalized growth,"locus YLR262C, strain YPT6, stronger effect = lower value",1.01
same,normalized growth,"locus YLR268W, strain sec22, stronger effect = lower value",0.994
same,normalized growth,"locus YLR320W, strain mms22, stronger effect = lower value",0.969
same,normalized growth,"locus YLR342W, strain FKS1 (second series), stronger effect = lower value",1
same,normalized growth,"locus YLR342W, strain FKS1, stronger effect = lower value",0.977
same,normalized growth,"locus YLR357W, strain rsc2, stronger effect = lower value",1.02
same,normalized growth,"locus YLR370C, strain arc18, stronger effect = lower value",0.957
same,normalized growth,"locus YLR371W, strain rom2, stronger effect = lower value",1
same,normalized growth,"locus YLR384C, strain iki3, stronger effect = lower value",0.976
same,normalized growth,"locus YLR418C, strain cdc73, stronger effect = lower value",0.979
same,normalized growth,"locus YML016C, strain PPZ1, stronger effect = lower value",0.994
same,normalized growth,"locus YML032C, strain rad52, stronger effect = lower value",0.995
same,normalized growth,"locus YML120C, strain ndi1, stronger effect = lower value",1.01
same,normalized growth,"locus YML124C, strain tub3, stronger effect = lower value",1
same,normalized growth,"locus YMR058W, strain fet3, stronger effect = lower value",0.991
same,normalized growth,"locus YMR078C, strain ctf18, stronger effect = lower value",1.01
same,normalized growth,"locus YMR125W, strain sto1, stronger effect = lower value",0.978
same,normalized growth,"locus YMR129W, stronger effect = lower value",0.985
same,normalized growth,"locus YMR205C, strain PFK2, stronger effect = lower value",1
same,normalized growth,"locus YMR223W, strain ubp8, stronger effect = lower value",1.01
same,normalized growth,"locus YMR231W, strain pep5, stronger effect = lower value",0.966
same,normalized growth,"locus YMR307W, strain GAS1, stronger effect = lower value",0.937
same,normalized growth,"locus YNL067W, strain RPL9B, stronger effect = lower value",1.01
same,normalized growth,"locus YNL071W, strain lat1, stronger effect = lower value",0.989
same,normalized growth,"locus YNL153C, strain GIM3, stronger effect = lower value",1.01
same,normalized growth,"locus YNL183C, strain NPR1, stronger effect = lower value",0.982
same,normalized growth,"locus YNL209W, strain ssb2, stronger effect = lower value",0.997
same,normalized growth,"locus YNL233W, strain BNI4, stronger effect = lower value",0.997
same,normalized growth,"locus YNL248C, strain rpa49, stronger effect = lower value",0.942
same,normalized growth,"locus YNL250W, strain rad50, stronger effect = lower value",1.01
same,normalized growth,"locus YNL271C, strain bni1, stronger effect = lower value",1.01
same,normalized growth,"locus YNL298W, strain CLA4, stronger effect = lower value",1.01
same,normalized growth,"locus YNL307C, strain MCK1, stronger effect = lower value",1.02
same,normalized growth,"locus YNL322C, strain KRE1 (second series), stronger effect = lower value",0.985
same,normalized growth,"locus YNR049C, strain mso1, stronger effect = lower value",0.98
same,normalized growth,"locus YNR052C, strain pop2, stronger effect = lower value",1.01
same,normalized growth,"locus YOL012C, strain htz1",0.799
same,normalized growth,"locus YOL147C, strain pex11, stronger effect = lower value",1.01
same,normalized growth,"locus YOR001W, strain rrp6, stronger effect = lower value",0.925
same,normalized growth,"locus YOR061W, strain CKA2, stronger effect = lower value",0.985
same,normalized growth,"locus YOR069W, strain VPS5, stronger effect = lower value",1.01
same,normalized growth,"locus YOR070C, strain gyp1, stronger effect = lower value",0.989
same,normalized growth,"locus YOR080W, strain dia2, stronger effect = lower value",0.976
same,normalized growth,"locus YOR083W, strain WHI5, stronger effect = lower value",1.03
same,normalized growth,"locus YOR106W, strain vam3, stronger effect = lower value",1
same,normalized growth,"locus YOR136W, strain idh2, stronger effect = lower value",1.02
same,normalized growth,"locus YOR144C, strain elg1, stronger effect = lower value",1
same,normalized growth,"locus YOR184W, strain ser1, stronger effect = lower value",0.989
same,normalized growth,"locus YOR231W, strain MKK1, stronger effect = lower value",1.01
same,normalized growth,"locus YOR265W, strain rbl2, stronger effect = lower value",0.979
same,normalized growth,"locus YOR270C, strain vph1, stronger effect = lower value",0.835
same,normalized growth,"locus YOR290C, strain snf2, stronger effect = lower value",1.01
same,normalized growth,"locus YOR316C, strain cot1, stronger effect = lower value",1.02
same,normalized growth,"locus YPL051W, strain arl3, stronger effect = lower value",0.964
same,normalized growth,"locus YPL055C, strain LGE1, stronger effect = lower value",0.963
same,normalized growth,"locus YPL078C, strain atp4, stronger effect = lower value",1.03
same,normalized growth,"locus YPL106C, strain sse1, stronger effect = lower value",1.01
same,normalized growth,"locus YPL240C, strain hsp82, stronger effect = lower value",0.978
same,normalized growth,"locus YPL241C, strain CIN2, stronger effect = lower value",0.999
same,normalized growth,"locus YPL256C, strain CLN2, stronger effect = lower value",1.01
same,normalized growth,"locus YPR119W, strain clb2, stronger effect = lower value",1.01
same,normalized growth,"locus YPR141C, strain kar3, stronger effect = lower value",1.01
same,normalized growth,"locus YPR163C, strain tif3, stronger effect = lower value",1.01
same,normalized growth,"locus YPR167C, strain met16, stronger effect = lower value",1.01
same,normalized growth,"strain wtn01, stronger effect = lower value",0.977
